Results filed as inconclusive are left out. Entries that show only a call come without a potency. Calls of active or inactive are those of the source. Calls come from the whole dose curve; as a rule, active = well fitted inhibition curve with a large enough effect; inconclusive = small, poorly fitted or top-dose-only effect; inactive = flat fitted curve, though single readings scatter.
Each compound was assayed against Calcium and integrin-binding protein 1 (Homo sapiens) (UniProt Q99828) (assay: Primary qHTS for Identification of Calcium Integrin Binding Protein 1 (CIB1) Competitor (AID 1508620;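 note: GST tagged CIB1 binding a fluorescein labelled alphaIIb integrin peptide tracer; top concentration of the series differs between compounds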)). Conditions: CIB1-GST / FITC-alphaIIb peptide fluorescence polarization; series mostly up to 114 µM.
Calcium and integrin-binding protein 1 (Homo sapiens), sequence (Q99828 whole entry, looked up): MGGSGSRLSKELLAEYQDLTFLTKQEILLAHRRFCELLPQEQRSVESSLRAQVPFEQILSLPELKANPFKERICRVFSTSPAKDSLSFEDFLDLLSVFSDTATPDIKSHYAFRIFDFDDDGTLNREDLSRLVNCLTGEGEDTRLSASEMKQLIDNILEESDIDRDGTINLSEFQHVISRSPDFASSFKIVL
How it was run: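 CIB1-GST (1 uM final) and compound incubated 15 min at room temperature before adding FITC-alphaIIb peptide tracer (100 nM final). Competition for binding read by fluorescence polarization (ex 480, em 540) after another 15 min at room temperature.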

SMILES	Potency
CCc1nn2c(=O)cc(N3C(C)CNCC3C)nc2s1 (stereo not given)	inactive
COc1ccc(C2Cc3ccccc3C(=O)N2Cc2ccccc2)cc1COc1ccc(NC(C)=O)cc1 (stereo not given)	inactive
CCOC(=O)CC(=O)Nc1ncnc2c1C(c1ccccc1)c1c(ccc3ccccc13)O2 (stereo not given)	inactive
O=C(Nc1ccc(Cl)c(C(F)(F)F)c1)Nc1nnc(-c2ccncc2)s1	inactive
COc1cccc(C2c3c(ncn(-c4cccc(C#N)c4)c3=N)Oc3ccc4ccccc4c32)c1 (stereo not given)	inactive
COc1cc(-c2ccc3ncnc(N(C)Cc4csc(C)n4)c3c2)cc(OC)c1OC	inactive
Cn1nnnc1Sc1ncnc2scc(-c3cccc(C(F)(F)F)c3)c12	inactive
COc1ccc(/C=C(\C)C2Nc3cccc4cccc(c34)N2)cc1	inactive
O=S(=O)(c1ccc(Br)cc1)N1CCN(S(=O)(=O)c2ccc3c(c2)OCCO3)CC1	inactive
CC(C)(C)OC(=O)N1CCN(c2ccc(NCc3cncc(-c4ccc(C#N)cc4)c3)cc2)CC1	inactive
COc1ccccc1-c1nc(NCc2ccc(-c3cccnc3)cc2)c2ccccc2n1	inactive
O=C(CSc1ncnc2sc3c(c12)CCCCC3)NCc1ccco1	inactive
CCOc1ccc(C(=O)Nc2ccc(-c3nc4ccccc4[nH]3)cc2)cc1	inactive
COC(=O)c1cccc(-c2noc(-c3ccccc3F)n2)c1	inactive
O=C(Nc1ccc(-c2nc3ccccc3[nH]2)cc1)Nc1ccc2c(c1)OCCO2	inactive
COc1ccccc1C1=Nn2c(nnc2-c2cccc(OC)c2OC)SC1	inactive
Cc1cc2c(s1)c1cnn(Cc3ccc(C)c(F)c3F)c(=O)c1n2C	inactive
CN(CC1CCCO1)c1ncnc2ccc(-c3ccc4c(c3)OCO4)cc12 (stereo not given)	inactive
COc1ccc(C2Nc3ccccc3C(=O)N2CCO)cc1COc1ccc(NC(C)=O)cc1 (stereo not given)	inactive
Cc1ccnc(NC(=S)N2CCN(C)CC2)c1	inactive

SMILES	Potency
O=C(O)c1ccc(O)c2ncc(N3CC(N4CCOCC4)C3)cc12	inactive
CCCCN(C)C(=O)Cn1nc(-c2ccncc2)ccc1=O	inactive
Fc1cc(Nc2nc(-c3ccncc3)nc3ccccc23)ccc1-c1cccc(OC(F)(F)F)c1	inactive
CCOC(=O)Nc1sc2c(c1C(N)=O)CCCC2	inactive
S=c1[nH]c2ccccc2n1CCc1ccccc1	inactive
FC(F)(F)c1cccc(N2CCN(C(=S)Nc3ccncc3)CC2)c1	inactive
Cc1ccc(-c2ccnn(CC(=O)N(C)C(C)c3ccco3)c2=O)cc1 (stereo not given)	inactive
O=C(NC1CCCc2c1cnn2-c1ccc(F)cc1F)c1ccn[nH]1 (stereo not given)	inactive
NCCCNc1ncnc2ccc(-c3ccc4c(c3)OCO4)cc12	inactive
O=C(N1CCc2ccc(S(=O)(=O)N3CCN(S(=O)(=O)c4ccc5c(c4)OCCO5)CC3)cc2C1)C(F)(F)F	inactive
O=c1c2ccccc2nc2sc(Nc3ccc(Br)cc3)nn12	inactive
COc1cccc(CNc2ccc(S(=O)(=O)Nc3ncc(C)s3)cc2)c1O	inactive
O=C(O)c1ccc(CSc2nnc(-c3cccc([S+](=O)([O-])NC4CCCC4)c3)n2-c2ccccc2)cc1	inactive
FC(F)(F)c1cccc(-c2nc(NCc3ccc(-c4ccnc(C(F)(F)F)c4)cc3)c3ccccc3n2)c1	inactive
Cc1ccc(CNc2ccc(N3CCOCC3)cc2)cc1	inactive
COc1ccc(C2Nc3ccccc3C(=O)N2Cc2ccccc2C(F)(F)F)cc1COc1ccc(NC(C)=O)cc1 (stereo not given)	inactive
Cc1noc(C)c1-c1ccc2ncnc(NCc3ccc(C(F)(F)F)cc3)c2c1	inactive
O=C(O)c1ccc(O)c2ncc(N3CCCN(CCc4ccncc4)CC3)cc12	inactive
O=C(NCCc1nc2ccccc2n1CCOc1ccc(Cl)cc1)C1CCCCC1	inactive
O=S(=O)(Nc1ccc2ccccc2c1)c1ccc(NCc2ccc(Br)cc2O)cc1	inactive

From PubChem BioAssay (NCATS)
